According to PubChem BioAssay (NCATS):
Where “and” joins values, the source holds several entries; their conditions need not be identical. Equal entries are not always repeated. A number with no mark means an inactive call. Records with an inconclusive call do not appear. A call without a number means that no potency is given here. Calls of active or inactive are those of the source. Unless noted, calls follow the shape of the dose curve; as a rule, active = well fitted curve in the direction sought with a large enough effect; inconclusive = small, poorly fitted or top-dose-only effect, or another doubt; inactive = no such curve, though single readings can be large; an effect the other way counts as inactive or inconclusive.

Tests used:
[1] = Cell Viability - Hek293 (AID 427;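 active = compounds whose dose-response curve shows a full or clear partial loss of cell viability, called from curve shape rather than a numeric limit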;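 also: potency is read from the fitted curve at half-maximal effect; cells exposed to compound for 40 hours at 37 °C before reading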); conditions: qHTS
Procedure, shortened: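 Luminescent ATP content (CellTiter-Glo, 20 min at room temperature) was measured after a 40 hr, 37 °C compound exposure of HEK293 cells. AC50 values came from Hill-equation fits of qHTS concentration-response data normalized to DMSO and 100 uM tamoxifen.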

[2] = Cell Viability - MRC5 (AID 434; calls by dose curve;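 also: potency is read from the fitted curve at half-maximal effect; potency reflects cytotoxicity seen as loss of intracellular ATP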); conditions: MRC5 lung fibroblast viability, qHTS
Procedure, shortened: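 MRC5 normal human lung fibroblasts, 1500 cells/well, exposed to compound for 40 hr at 37 C. Cellular ATP was read by CellTiter-Glo luminescence; data normalized to DMSO and 100 uM tamoxifen, with AC50 from Hill fits.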

[3] = Cell Viability - SK-N-SH (AID 435; calls by dose curve;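 also: potency is read from the fitted curve at half-maximal effect; compound exposure lasted 40 h at 37 °C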); conditions: SK-N-SH neuroblastoma cell viability qHTS
Procedure, shortened: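 Cells seeded at 1500 per well and incubated 5 hr at 37 °C. Compound added, then 40 hr at 37 °C. CellTiter-Glo added, 20 min at room temperature, luminescence read.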

[4] = Cell Viability - N2a (AID 540); conditions: N2a mouse neuroblastoma cell viability; activity change, negative = cytotoxicity: at 92.2 µM (top of the series); also: nearly all actives have a fitted effect of over 45% in size
Procedure, shortened: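 Mouse neuroblastoma N2a cells, 1500/well, exposed to compounds 40 h at 37 °C in complete medium. Viability measured as cellular ATP by CellTiter-Glo luminescence; AC50 from Hill fits of concentration-response.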

[5] = Cell Viability - Mesenchymal (AID 546); conditions: mesenchymal cells viability, qHTS; activity change, negative = cytotoxicity: at 91.7 µM (top of the series);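 also: cells exposed to compound for 40 hours before reading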
Procedure, shortened: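 Human kidney mesenchymal cells from normal renal glomeruli, 1000 cells/well, rested 5 hr at 37 °C, then treated 40 hr at 37 °C in complete medium. Cellular ATP read by CellTiter-Glo luminescence; AC50 from Hill-equation fits.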

[6] = Cellular Toxicity (caspase-3) Jurkat (AID 655); conditions: Jurkat caspase-3 activation, luminescence, DMSO = 0%, tamoxifen = 100%; at 92.2 µM (top of the series);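 also: cells exposed to compound for 16 h at 37 °C before reading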
Procedure, shortened: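 Caspase 3/7 activation is scored as increased luminescence in Jurkat cells cultured with compound for 16 hours in complete medium. AC50 values come from Hill fits of qHTS concentration-response data normalized to DMSO and 100 uM tamoxifen controls.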

[7] = Cellular Toxicity (caspase-3) HUV-EC-C (AID 656); conditions: HUV-EC-C cells, caspase-3 activation (apoptosis), vehicle = 0, 100 µM tamoxifen = 100%; series mostly up to 92.2 µM
Procedure, shortened: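 Read-out: luminescence proportional to caspase 3/7 activity, measured 20 min after adding Caspase-Glo 3/7 reagent. Cells (HUV-EC-C) had received compound for 16 hr at 37°C. Increases relative to DMSO and 100 uM tamoxifen gave concentration-response AC50 values.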

[8] = Cellular Toxicity (caspase-3) SHSY5Y (AID 657); conditions: SH-SY5Y caspase-3 activation, DMSO zero, 10 µM staurosporine = 100%; series mostly up to 91.7 µM
Procedure, shortened: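 Cells plated and incubated 5 h at 37 °C, dosed over a concentration range, incubated 16 h, then given Caspase-Glo 3/7 reagent for 1 h at room temperature before luminescence reading. Staurosporine (10 uM) defined full stimulation.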

[9] = Cellular Toxicity (caspase-3) MRC-5 (AID 659); conditions: MRC-5 cells, luminescence, normalized: DMSO 0%, 10 µM staurosporine 100%; series mostly up to 91.7 µM
Procedure, shortened: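 MRC-5 human normal lung fibroblasts, 1500 cells/well, treated 16 h at 37 °C in complete medium. Caspase 3/7 measured by Caspase-Glo luminescence after 1 h at room temperature. Normalized to DMSO and 10 uM staurosporine; AC50 from Hill fit.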

[10] = Cellular Toxicity (caspase-3) Mesangial (AID 660); conditions: mesangial cells, normalized: DMSO 0%, 100 µM tamoxifen 100%; series mostly up to 91.7 µM
Procedure, shortened: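 Human renal glomerular mesangial cells, 1000/well, 5 h at 37 C before 16 h compound treatment. Caspase-Glo 3/7 luminescence after 20 min; normalized to DMSO and 100 uM tamoxifen, AC50 from Hill fit.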

[11] = Cellular Toxicity (caspase-3) H-4-II-E (AID 663); conditions: H-4-II-E rat hepatoma; Potency: caspase-3 activation; series mostly up to 92.2 µM;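 also: cells exposed to compound for 16 hr before readout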
Procedure, shortened: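 Rat hepatoma H-4-II-E cells (1500/well) plated 5 hr, then exposed to compound titrations for 16 hr at 37 °C. Caspase-Glo 3/7 luminescence read after 20 min at RT; data normalized to DMSO and 100 uM tamoxifen, AC50 from Hill fits.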

[12] = Cellular Toxicity (caspase-3) Hek293 (AID 664); conditions: HEK293 caspase-3 activation, DMSO = 0%, 100 µM tamoxifen = 100%; series mostly up to 92.2 µM;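 also: cells exposed to compound for 16 h at 37 °C before readout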
Procedure, shortened: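 HEK293 cells in complete medium treated 16 h at 37 °C, then Caspase-Glo 3/7 luminescence read after 20 min at room temperature. Normalized to DMSO and 100 uM tamoxifen; AC50 from Hill fit of concentration-response.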

[13] = Cellular Toxicity (caspase-3) N2a (AID 665); conditions: N2a cells, luminescence, normalized: DMSO 0%, 10 µM staurosporine 100%; series mostly up to 92.2 µM;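 also: compound exposure lasted 16 h at 37 °C before readout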
Procedure, shortened: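 Mouse N2a neuroblastoma cells, 1500 per well, treated 16 h at 37 °C in complete medium; caspase-3/7 activity by Caspase-Glo luminescence after 1 h. Normalized to DMSO and 10 uM staurosporine; AC50 from Hill fits.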

[14] = Cellular Toxicity (caspase-3) NIH 3T3 (AID 666); conditions: NIH 3T3 caspase-3 activation, apoptosis/toxicity, 0% DMSO, 100% is 100 µM tamoxifen; series mostly up to 92.2 µM;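 also: caspase signal read after 16 h compound exposure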
Procedure, shortened: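 Mouse NIH 3T3 fibroblasts (1000/well) treated 16 h at 37 C; caspase-3/7 activity measured by Caspase-Glo 3/7 luminescence after 20 min. Normalized to DMSO and 100 uM tamoxifen; AC50 from Hill fits.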

[15] = Cellular Toxicity (caspase-3) Renal Proximal Tubule (AID 667); conditions: renal proximal tubule cells, primary cells freshly taken from rat, solvent-only wells 0%, staurosporine 100%; series mostly up to 91.7 µM;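 also: cells exposed to compound for 16 hours at 37 °C before detection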
Procedure, shortened: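 In qHTS format, rat primary proximal tubule cells seeded at 1000 per well are exposed to compounds for 16 hours at 37 °C. An increase in Caspase-Glo 3/7 luminescence indicates caspase activation.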

[16] = Cell Viability - LYMP2-001 (AID 921); conditions: LYMP2-001 lymphoblastoid cell viability; series mostly up to 92.2 µM;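 also: cells exposed to compound for 24 h at 37 °C; nearly all actives have a fitted effect of over 70% in size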
Procedure, shortened: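 qHTS, 1536-well; lymphoblastoid cells, 24 hr compound, 37 C; ATP by CellTiter-Glo, 30 min RT; luminescence; Hill-fit AC50.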

[17] = MultiTox-Fluor Cytotoxicity Assay - LYMP1-001 - Dead Cells (AID 946); conditions: LYMP1-001 lymphoblastoid cells, dead-cell protease fluorescence; series mostly up to 92.2 µM
Procedure, shortened: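 Cytotoxicity as increased dead-cell protease fluorescence (bis-AAF-R110, 485/520 nm), read 60 min after MultiTox-Fluor reagent. Human lymphoblastoid line exposed 16 h; Hill-fitted AC50, with DMSO as 0% and 15 uM tetraoctylammonium bromide as 100%.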

[18] = Cell Viability - LYMP1-002 - Assay at 16 hr (AID 948); conditions: LYMP1-002 lymphoblastoid cell viability; series mostly up to 92.2 µM
Procedure, shortened: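 Acute cytotoxicity is scored as a concentration-dependent fall in intracellular ATP in a human lymphoblastoid line (LYMP1-002) after 16 hr compound exposure at 37 C, measured by luciferase luminescence.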

[19] = biological target: Peroxisome proliferator-activated receptor gamma (Homo sapiens) (UniProt P37231); assay: qHTS assay for small molecule agonists of peroxisome proliferator-activated receptor gamma signaling (AID 588536; active = well fitted curve in the direction sought with a large enough effect in the signal ratio, with a control signal flat, not every such curve was filed as active; the % refers to the signal ratio); conditions: HEK293 PPARg-UAS-bla, beta-lactamase ratio, 16 h, percent of rosiglitazone response, DMSO as zero; series mostly up to 76.7 µM
Procedure, shortened: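 Ratiometric blue/green fluorescence (405 nm excitation; 460 and 530 nm emission) from CCF4-loaded HEK293 reporter cells serves as signal. Exposure to test compounds lasts 16 h at 37 C in medium containing 1% charcoal/dextran-treated serum.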

[20] = qHTS assay for small molecule activators of the p53 signaling pathway (AID 651743; active = well fitted activation curve with a large enough effect in the signal ratio, not every such curve was filed as active; the % refers to the signal ratio); conditions: HCT-116 p53RE-bla, beta-lactamase FRET ratio, 16 h; activation: stronger effect = higher value
Procedure, shortened: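 p53RE-bla HCT-116 cells carrying a beta-lactamase reporter under p53 response elements were exposed to compounds for 16 hours at 37 C. Reporter activity read as fluorescence after 2 hours at room temperature with LiveBLAzer B/G FRET substrate.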

Peroxisome proliferator-activated receptor gamma (Homo sapiens), sequence (P37231 whole entry, looked up): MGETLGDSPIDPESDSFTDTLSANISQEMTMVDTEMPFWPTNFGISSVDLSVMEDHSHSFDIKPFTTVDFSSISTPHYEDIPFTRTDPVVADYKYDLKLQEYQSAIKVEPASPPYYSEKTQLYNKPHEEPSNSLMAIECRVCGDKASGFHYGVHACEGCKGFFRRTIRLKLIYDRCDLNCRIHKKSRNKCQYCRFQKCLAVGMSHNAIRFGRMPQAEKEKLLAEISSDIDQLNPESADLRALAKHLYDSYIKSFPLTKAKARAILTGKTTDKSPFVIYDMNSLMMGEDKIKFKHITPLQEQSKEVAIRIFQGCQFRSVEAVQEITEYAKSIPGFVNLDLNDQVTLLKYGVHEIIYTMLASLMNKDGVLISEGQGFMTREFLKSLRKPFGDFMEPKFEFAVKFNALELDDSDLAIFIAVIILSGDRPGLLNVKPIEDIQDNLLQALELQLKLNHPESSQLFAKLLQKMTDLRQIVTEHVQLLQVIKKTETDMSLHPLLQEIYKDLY

C=CC(=C)CCC=C(C)C
Potency [1]: > 92 µM | Potency [2]: > 92 µM | Potency [3]: > 92 µM | activity change, negative = cytotoxicity [4]: 5.78% | activity change, negative = cytotoxicity [5]: -3.53% | caspase-3 activation [6]: -0.362% | outcome [7]: inactive | outcome [8]: inactive | outcome [9]: inactive | outcome [10]: inactive | Potency [11]: inactive | outcome [12]: inactive | outcome [13]: inactive | outcome [14]: inactive | outcome [15]: inactive | Potency [16]: inactive | Potency [17]: inactive | Potency [18]: inactive | outcome [19]: inactive | activation [20]: 0.0217%

CC1=C2[C@H](/C=C(\C)C(=O)O)CC[C@@H](C)[C@H]2CC1
Potency [1]: > 92 µM | Potency [2]: > 92 µM | Potency [3]: > 92 µM | activity change, negative = cytotoxicity [4]: 10.9% | activity change, negative = cytotoxicity [5]: 9.76% | caspase-3 activation [6]: 97.3% (active) | outcome [7]: inactive | outcome [8]: inactive | outcome [9]: inactive | outcome [10]: inactive | Potency [11]: inactive | outcome [12]: inactive | outcome [13]: inactive | outcome [14]: inactive | outcome [15]: inactive | Potency [16]: inactive | Potency [17]: inactive | Potency [18]: inactive | outcome [19]: inactive | activation [20]: -7.78%

COc1ccc(/C=C/c2cc(OC)cc(=O)o2)cc1
Potency [1]: > 92 µM | Potency [2]: > 92 µM | Potency [3]: > 92 µM | activity change, negative = cytotoxicity [4]: -11.5% | activity change, negative = cytotoxicity [5]: -3.53% | caspase-3 activation [6]: -4.41% | outcome [7]: inactive | outcome [8]: inactive | outcome [9]: inactive | outcome [10]: inactive | Potency [11]: inactive | outcome [12]: inactive | outcome [13]: inactive | outcome [14]: inactive | outcome [15]: inactive | Potency [16]: inactive | Potency [17]: inactive | Potency [18]: inactive | outcome [19]: inactive | activation [20]: 10.5%

CCCCCCCCCCCC(=O)O
Potency [1]: > 92 µM | Potency [2]: > 92 µM | Potency [3]: > 92 µM | activity change, negative = cytotoxicity [4]: -16.1% and -7.4% | activity change, negative = cytotoxicity [5]: -0.623% and 0.657% | caspase-3 activation [6]: -6.31% and -4.32% | outcome [7]: inactive | outcome [8]: inactive | outcome [9]: inactive | outcome [10]: inactive | Potency [11]: inactive | outcome [12]: inactive | outcome [13]: inactive | outcome [14]: inactive | outcome [15]: inactive | Potency [16]: inactive | Potency [17]: inactive | Potency [18]: inactive

C=CCc1ccc(OC)c(OC)c1
Potency [1]: > 92 µM | Potency [2]: > 92 µM | Potency [3]: > 92 µM | activity change, negative = cytotoxicity [4]: -13.8% | activity change, negative = cytotoxicity [5]: -7.19% | caspase-3 activation [6]: -0.00061% | outcome [7]: inactive | outcome [8]: inactive | outcome [9]: inactive | outcome [10]: inactive | Potency [11]: inactive | outcome [12]: inactive | outcome [13]: inactive | outcome [14]: inactive | outcome [15]: inactive | Potency [16]: inactive | Potency [17]: inactive | Potency [18]: inactive | outcome [19]: inactive | activation [20]: 0.847% and -0.413%
